Laboratory results published in PubChem BioAssay (EPA / NIEHS).
“And” between values parts separate entries of the source, which are not always exact repeats. Identical values can stand only once. Inconclusive results are not listed. The source holds several records for some structures; these can differ, active in one and inactive in another. The source made the active and inactive calls. The calls were made as follows, unless noted: active = hit-call score of the fitted dose curve at least 0.9, where 1 is the maximum; inconclusive = response in the unintended direction; inactive = score below 0.9.

What was measured:
[1] = read-out: Thyroid Hormone Responsive (THRSP), THRSP (gene 7069); test: LTEA_HepaRG_THRSP: Life Technologies and Expression Analysis (LTEA) Assay for Thyroid Hormone Responsive (THRSP) using HepaRG (AID 2283536; active = hit-call score of the fitted dose curve at least 0.9, where 1 is the maximum; inactive = score below 0.9); conditions: mRNA level, 48 h; actives raise or lower the signal
Method in brief: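 qRT-PCR read-out (Fluidigm TaqMan), housekeeping-normalized (ACTB/GAPDH/POLR2A). HepaRG, 48 h chemical exposure, 8-pt half-log series from 100 uM in 0.5% DMSO, duplicates. Bidirectional curve fit vs 0.5% DMSO baseline.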

[2] = read-out: Cellular tumor antigen p53 (Homo sapiens) (UniProt P04637); test: LTEA_HepaRG_TP53: Life Technologies and Expression Analysis (LTEA) Assay for Tumor Protein P53 (TP53) using HepaRG (AID 2283537; active = hit-call score of the fitted dose curve at least 0.9, where 1 is the maximum; inactive = score below 0.9); conditions: mRNA level, 48 h; actives raise or lower the signal
Method in brief: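 Gain or loss of TP53 mRNA signal is scored relative to 0.5% DMSO after 48 h chemical treatment of HepaRG liver cells, tested in duplicate at eight half-log concentrations up to 100 uM.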

[3] = read-out: UDP glucuronosyltransferase (UGT1A1), UGT1A1 (gene 54658); test: LTEA_HepaRG_UGT1A1: Life Technologies and Expression Analysis (LTEA) Assay for UDP glucuronosyltransferase (UGT1A1) using HepaRG (AID 2283538; active = hit-call score of the fitted dose curve at least 0.9, where 1 is the maximum; inactive = score below 0.9); conditions: mRNA level, 48 h; actives raise or lower the signal
Method in brief: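 UGT1A1 transcript level, measured by qRT-PCR with three housekeeping genes for normalization, after 48 h treatment of human HepaRG cells (0.5% DMSO, duplicates, up to 100 uM, half-log steps, 8 points). Curves fit both directions against DMSO baseline.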

[4] = read-out: UDP glucuronosyltransferase (UGT1A6), UGT1A6 (gene 54578); test: LTEA_HepaRG_UGT1A6: Life Technologies and Expression Analysis (LTEA) Assay for UDP glucuronosyltransferase (UGT1A6) using HepaRG (AID 2283539; active = hit-call score of the fitted dose curve at least 0.9, where 1 is the maximum; inactive = score below 0.9); conditions: mRNA level, 48 h; actives raise or lower the signal
Method in brief: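 Expression was quantified by TaqMan qRT-PCR on Fluidigm arrays with ACTB/GAPDH/POLR2A normalization and bidirectional fitting against 0.5% DMSO. HepaRG cells (~100,000/well) were treated in duplicate for 48 h at eight half-log concentrations up to 100 uM in serum-free induction medium.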

[5] = read-out: X-box binding protein 1 (XBP1), XBP1 (gene 7494); test: LTEA_HepaRG_XBP1: Life Technologies and Expression Analysis (LTEA) Assay for X-box binding protein 1 (XBP1) using HepaRG (AID 2283540; active = hit-call score of the fitted dose curve at least 0.9, where 1 is the maximum; inactive = score below 0.9); conditions: mRNA level, 48 h; actives raise or lower the signal
Method in brief: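 XBP1 transcript by qRT-PCR (housekeeping-normalized: ACTB, GAPDH, POLR2A) after 48 h chemical treatment of HepaRG cells, 8-point half-log series topping at 100 uM, vehicle 0.5% DMSO. Gain and loss of signal fitted relative to DMSO.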

[6] = LTEA_HepaRG_LDH_cytotoxicity: Cytotoxicity Assessment in the Life Technologies and Expression Analysis (LTEA) Assay (AID 2283563);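 as to AC50: LDH activity released into spent culture medium as a marker of cell death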
Method in brief: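 LDH release into culture medium read after 48 h chemical treatment of HepaRG cells. Duplicate wells, eight-point half-log series topping at 100 uM, 0.5% DMSO vehicle and baseline.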

[7] = TOX21_p53_BLA_p2_viability: Viability Assessment in the Tox21 HCT-116 p53 Agonism Beta-lactamase Assay, Phase 2 (AID 2283591);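 also: compound exposure lasted 16 h at 37 °C; actives lower the ATP signal meaning cytotoxicity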
Method in brief: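 HCT116 p53-bla cells, 4000/well, dosed after 5 h plating (217-fold dilution of DMSO stocks) and incubated 16 h at 37C. Viability taken as cellular ATP by CellTiter-Glo luminescence after 30 min RT; signal loss marks cytotoxicity.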

[8] = TOX21_p53_BLA_p3_viability: Viability Assessment in the Tox21 HCT-116 p53 Agonism Beta-lactamase Assay, Phase 3 (AID 2283593);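 also: cells exposed to compound for 16 h before reading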
Method in brief: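 HCT116 cells, 4000/well, dosed 5 h after plating by pin transfer (217-fold dilution from DMSO stock) and incubated 16 h at 37C, 5% CO2. Viability read as ATP luminescence with CellTiter-Glo after 30 min at room temperature.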

[9] = target: Cellular tumor antigen p53 (Homo sapiens) (UniProt P04637); test: TOX21_p53_BLA_p3_ratio: Tox21 HCT-116 p53 Agonism Beta-lactamase Assay, Ratio, Phase 3 (AID 2283596)
Chain of Cellular tumor antigen p53 (Homo sapiens) (P04637 whole entry, looked up): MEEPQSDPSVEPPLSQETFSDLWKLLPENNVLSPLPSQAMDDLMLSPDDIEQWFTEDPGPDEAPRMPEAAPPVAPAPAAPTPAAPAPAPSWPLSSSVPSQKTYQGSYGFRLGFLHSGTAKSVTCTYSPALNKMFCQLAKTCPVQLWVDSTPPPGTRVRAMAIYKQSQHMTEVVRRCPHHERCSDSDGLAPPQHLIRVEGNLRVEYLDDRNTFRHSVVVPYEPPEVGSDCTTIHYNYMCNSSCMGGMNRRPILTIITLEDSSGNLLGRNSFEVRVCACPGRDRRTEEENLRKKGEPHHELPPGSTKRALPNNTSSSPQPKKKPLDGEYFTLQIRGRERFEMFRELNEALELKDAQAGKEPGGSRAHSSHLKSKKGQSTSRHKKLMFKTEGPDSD
Method in brief: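 Cells were seeded at 4000/well, rested 5 h at 37C, then dosed with DMSO compound solutions (217-fold dilution) for 16 h. CCF4-AM substrate was loaded for 2 h at room temperature, and the 460/530 nm emission ratio was fitted for gain of signal versus DMSO.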

[10] = TOX21_p53_BLA_p4_viability: Viability Assessment in the Tox21 HCT-116 p53 Agonism Beta-lactamase Assay, Phase 4 (AID 2283597);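 also: hits lower the luminescence signal meaning cytotoxicity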
Method in brief: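 Cytotoxicity as reduced cellular ATP (CellTiter-Glo luminescence, 30 min room temperature), measured in the same wells following the CCF4 FRET p53 reading. Human HCT-116 cells received compounds in DMSO (217-fold dilution) for 16 h.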

[11] = TOX21_p53_BLA_p5_viability: Viability Assessment in the Tox21 HCT-116 p53 Agonism Beta-lactamase Assay, Phase 5 (AID 2283600)
Method in brief: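 Viability came from CellTiter-Glo ATP luminescence, read after 30 min at room temperature. Before this, HCT-116 p53-bla cells (4000/well) had 16 hours of compound exposure at 37C, with DMSO stocks diluted 217-fold on transfer.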

[12] = target: Cellular tumor antigen p53 (Homo sapiens) (UniProt P04637); test: TOX21_p53_BLA_p4_ratio: Tox21 HCT-116 p53 Agonism Beta-lactamase Assay, Ratio, Phase 4 (AID 2283601)
Method in brief: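 HCT-116 p53 beta-lactamase reporter cells (4000/well) preincubated 5 h, then compound (217-fold dilution of DMSO stock) for 16 h at 37C. CCF4-AM substrate added 2 h at room temperature; 460/530 nm emission ratio fitted upward versus DMSO.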

[13] = Tanguay_ZF_120hpf_MORT_legacy: (Legacy) Oregon State University Tanguay Lab 120 Hour Post-fertilization zebrafish Assay for Mortality (AID 2283633)
Method in brief: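 Static waterborne exposure from 6 to 120 hpf at 28C of single dechorionated wild-type (5D) embryos per well, 0.64% DMSO final. Death recorded present/absent by brightfield at 24 and 120 hpf.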

[14] = Tanguay_ZF_120hpf_YSE_legacy: (Legacy) Oregon State University Tanguay Lab 120 Hour Post-fertilization zebrafish Assay for Yolk Sac Edema (AID 2283634);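 as to AC50: actives raise the incidence of yolk sac edema above the DMSO baseline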
Method in brief: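 Presence or absence of yolk sac edema was recorded at 120 hpf in surviving larvae. These were wild-type Tropical 5D embryos, chorion removed at 4 hpf, held in static exposure at 28C from 6 hpf with 0.64% DMSO vehicle.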

[15] = Tanguay_ZF_120hpf_AXIS_legacy: (Legacy) Oregon State University Tanguay Lab 120 Hour Post-fertilization zebrafish Assay for Body Axis Malformation (AID 2283635);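 as to AC50: potency for an increased fraction of larvae scored with body axis malformation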
Method in brief: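 Binary scoring of axis defects at 120 hpf under brightfield, fitted positive versus DMSO. Tropical 5D embryos, chorion removed by pronase at 4 hpf, were singly exposed in sealed, dark plates at 28C from 6 hpf; DMSO 0.64% final.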

[16] = Tanguay_ZF_120hpf_EYE_legacy: (Legacy) Oregon State University Tanguay Lab 120 Hour Post-fertilization zebrafish Assay for Eye Malformation (AID 2283636);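 also: binary presence or absence of eye malformation scored by brightfield in 120 hpf larvae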
Method in brief: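 5D wild-type embryos, pronase-dechorionated at 4 hpf; static exposure 6–120 hpf, 28C, dark; DMSO 0.64% final; 5uM trimethyltin chloride positive control. Binary eye-defect scoring at 120 hpf; dead embryos not scored.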

[17] = Tanguay_ZF_120hpf_SNOU_legacy: (Legacy) Oregon State University Tanguay Lab 120 Hour Post-fertilization zebrafish Assay for Snout Malformation (AID 2283637)
Method in brief: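 Binary brightfield scoring of snout malformation at 120 hpf. Dechorionated 5D wild-type embryos, one per well, static exposure from 6 hpf at 28C, sealed and dark; final DMSO 0.64% (vol/vol), DMSO as baseline; 5uM trimethyltin chloride positive control.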

[18] = Tanguay_ZF_120hpf_JAW_legacy: (Legacy) Oregon State University Tanguay Lab 120 Hour Post-fertilization zebrafish Assay for Jaw Malformation (AID 2283638)
Method in brief: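 Binary jaw-malformation call at 120 hpf by brightfield microscopy. Embryos (Tropical 5D strain, chorion removed at 4 hpf) were dosed statically at 6 hpf, one per well, at 28C with 0.64% DMSO. Embryos that died were not scored.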

[19] = ATG_XTT_Cytotoxicity: Cytotoxicity Assessment in the Attagene TRANS-FACTORIAL HepG2 Assay (AID 2283584)
Method in brief: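 Viability endpoint from XTT after 24 h chemical exposure of reporter-transfected human HepG2 liver cells; signal loss fitted relative to DMSO negative control.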

Measured: AC50

O=C(Nc1ccc([N+](=O)[O-])cc1Cl)c1cc(Cl)ccc1O
active: [3] 3.65 µM | [4] 3.63 µM | [5] 1.97 µM | [6] 4.38 µM | [7] 129 nM and 152 nM | [8] 159 nM and 156 nM | [9] 299 nM and 230 nM | [10] 235 nM and 92 nM | [11] 0.174 µM | [12] 0.317 µM
inactive: [1] | [2] | [11] | [12] | [13] | [14] | [15] | [16] | [17] | [18]

C[C@]12C[C@H](O)[C@H]3[C@@H](CCC4=CC(=O)CC[C@@]43C)[C@@H]1CC[C@@H]2C(=O)CO
active: [1] 50 µM | [3] 50 µM
inactive: [2] | [4] | [5] | [6] | [19] | [7] | [8] | [9] | [10] | [12] | [13] | [14] | [15] | [16] | [17] | [18]

CC(=O)[C@H]1CC[C@H]2[C@@H]3CCC4=CC(=O)CC[C@]4(C)[C@H]3CC[C@]12C
inactive: [1] | [2] | [5] | [19] | [7] | [8] | [9] | [10] | [11] | [12] | [13] | [14] | [15] | [16] | [17] | [18]
active: [3] 37.9 µM | [4] 63.7 µM | [6] 35.8 µM

CCOC(=O)c1ccc(O)cc1
active: [17] 24.5 µM
inactive: [1] | [2] | [3] | [4] | [5] | [6] | [19] | [7] | [8] | [9] | [10] | [12] | [13] | [14] | [15] | [16] | [18]

CC(C)(C)[C@@H](O)[C@@H](Cc1ccc(Cl)cc1)n1cncn1
inactive: [2] | [4] | [5] | [6] | [7] | [8] | [9] | [10] | [11] | [12] | [13] | [16] | [18]
active: [1] 32.7 µM | [3] 6.98 µM | [14] 36.1 µM | [15] 40.9 µM | [17] 10.5 µM
